# Laboratory results as given in PubChem BioAssay AID2113 (National Center for Advancing Translational Sciences (NCATS), 2009).
# “And” between values parts separate entries of the source, which are not always exact repeats. Equal values may be shown once. Results filed as inconclusive are left out. The source made the active and inactive calls. The call rests on the fitted dose curve; in most records, active means well fitted curve in either direction with a large enough effect; inconclusive means small, poorly fitted or top-dose-only effect; inactive means no such curve, though single readings can be large or run the other way. Residues, ends and D or L forms follow the SMILES beside them.
# Target: Lysosomal alpha-glucosidase (Homo sapiens) (UniProt P10253)
# Test: Confirmation of Inhibitors and Activators of Human alpha-Glucosidase From Spleen Homogenate;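 on Potency: fluorescence of 4-methylumbelliferone released from a fluorogenic glucopyranoside substrate at pH 5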; on activity change, both directions: 0% is about no effect
# Conditions: alpha-glucosidase enzyme activity; series mostly up to 60.5 µM; activity change, both directions: at the top concentration
# How it was run: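 Fluorogenic assay using human spleen homogenate (1 ug) as enzyme source with 1 mM 4-methylumbelliferyl-alpha-D-glucopyranoside, pH 5.0 citrate buffer, 40 min at 37 C. 4-MU read (Ex 365/Em 440) after NaOH/glycine stop; AC50 from Hill fits.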
# Potency means the concentration at half of the fitted maximal effect.
Compound,"activity change, both directions",Potency
COc1ccc(/C=c2\s/c(=C/C(=O)c3ccc(C)cc3)[nH]c2=O)cc1OC,-4.47% [at 31.5 µM] (inactive),–
CN(CCO)S(=O)(=O)c1ccc2c(c1)C(=NNC(N)=O)c1cc(S(=O)(=O)N(C)CCO)ccc1-2,-4.76% (inactive),–
CCCN1CNc2c(c(=O)[nH]c(=S)n2CCc2ccc3c(c2)OCCO3)C1,–,15.8 µM (active)
OCCNc1nc(-c2cccs2)nc2ccccc12,0.945% (inactive),–
CCc1sc(-c2cc3cccc(OC)c3oc2=O)nc1-c1ccccc1,3.75% (inactive),–
CC(N=C(NC#N)Nc1ccncc1)C(C)(C)C (stereo unspecified),1.36% (inactive),–
C=C(C)CC(NCc1ccco1)c1ccc(OC)cc1 (stereo unspecified),4.39% (inactive),–
CCOC(=O)c1ccc(NC(=O)c2ccccc2)cc1,1.14% [at 31.5 µM] (inactive),–
C(=C\c1nccc2c1[nH]c1ccccc12)/c1ccc2c(c1)OCO2,26.5% (inactive),–
Cc1ccccc1S(=O)(=O)N1CCOCC1,-0.0363% (inactive),–
CCCN1CNc2c(c(=O)[nH]c(=S)n2CCC(C)(C)C)C1,-6.13% (inactive),–
CCCN1CNc2c(c(=O)[nH]c(=S)n2CCc2ccc(OC)c(OC)c2)C1,–,11.2 µM (active) and 15.8 µM (active)
O=S(=O)(c1ccc2nc(-c3ccco3)c(-c3ccco3)nc2c1)N1CCOCC1,-14.7% (inactive),–
N#Cc1ccc(S(=O)(=O)N2CCOCC2)cc1,-2.24% (inactive),–
c1ccc(-c2nc3nc4ccccc4nc3n2CC2CCCO2)cc1 (stereo unspecified),7.03% [at 31.5 µM] (inactive),–
CNC(=S)/N=C(\Nc1ccc(C)cc1)c1ccccc1,3.12% [at 31.5 µM] (inactive),–
CCCC[C@H](NC(=O)[C@@H]1CCCN1C(=O)[C@H]1CCCN1C(=O)[C@H](Cc1ccccc1)NC(=O)[C@@H](Cc1c[nH]c2ccccc12)NC(=O)[C@H](C)NC(=O)[C@H](CCCN=C(N)N)NC(=O)OC(C)(C)C)C(N)=O (HELM PEPTIDE1{[CC(C)(C)OC(=O)[*:2]].R.A.[dW].F.[dP].P.[Nle].[am]}$$$$V2.0),4% (inactive),–
CCOC(=O)CCc1cccc2c1CCC2=O,0.796% [at 31.5 µM] (inactive),–

Compound,"activity change, both directions",Potency
COc1ccc(/C=C/c2nnc(NC(=O)CSc3ccc(Cl)cc3)s2)cc1,–,inactive
CCCN1CNc2c(c(=O)[nH]c(=S)n2CCc2c(Cl)cccc2Cl)C1,–,35.5 µM (active)
O=S(=O)(c1ccc(F)cc1)N1CCOCC1,9.5% (inactive),–
CC(C)CNc1c(N)n(CC(C)C)c(=O)[nH]c1=O,0.596% [at 31.5 µM] (inactive),–
CCOC(=O)N1CCN(c2cc(N(C)CCO)c([N+](=O)[O-])c3nonc23)CC1,-2.42% (inactive),–
Cc1nc(SCC(=O)N2CCN(c3ccccc3)CC2)c2oc3ccccc3c2n1,6.86% (inactive),–
COc1ccc(CCn2c(=S)[nH]c(=O)c3nccnc32)cc1OC,5.16% (inactive),–
CC(=O)c1ccc(N2CCN(S(=O)(=O)c3ccc4c(c3)CCCC(=O)N4)CC2)cc1,-0.329% (inactive),–
COC(=O)c1ccc(S(=O)(=O)N2CCOCC2)cc1,-1.83% (inactive),–
Cc1cccn2c(=O)c(/C=C(\C#N)C(=O)NC3CCS(=O)(=O)C3)c(N3CCC(C)CC3)nc12 (stereo unspecified),–,11.2 µM (active)
Cc1noc(C)c1S(=O)(=O)N(CC(=O)N1CCc2ccccc21)c1ccc(C(C)C)cc1,2.08% (inactive),–
O=S(=O)(c1ccccc1)N1CCN(S(=O)(=O)c2ccccc2)CC1,4.23% (inactive),–
O=C(Cn1c(=O)[nH]n(-c2ccccc2)c1=O)N1CCCc2ccccc21,0.235% [at 31.5 µM] (inactive),–
CCCc1cc(-c2nc(N)ncc2-c2ccc3c(c2)OCCCO3)c(O)cc1OC,-7.94% (inactive),–
CC(=O)c1ccc(N2CCN(S(=O)(=O)c3ccc4[nH]c(=O)[nH]c4c3)CC2)cc1,0.795% (inactive),–
O=C(c1ccccc1)N1CCN(C(=O)N(c2ccccc2)c2ccccc2)CC1,1.94% (inactive),–
CCCN1CNc2c(c(=O)[nH]c(=S)n2CCc2cc(C)ccc2C)C1,–,8.91 µM (active)
COc1ccc(CCn2c(N)cc(=O)[nH]c2=S)cc1OC,-3.28% [at 31.5 µM] (inactive),–
